From PubChem BioAssay (NCATS)
Results filed as inconclusive are left out. Calls of active or inactive are those of the source. Unless noted, calls come from the whole dose curve.

Columns and labels:
[1] = target: Peroxisome proliferator-activated receptor delta (Homo sapiens) (UniProt Q03181); assay: qHTS assay for small molecule agonists of peroxisome proliferator-activated receptor delta signaling (AID 588534);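 note: 0% = DMSO basal wells and 100% = positive control agonist at 10 µM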
Outline: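 Reporter cells were plated and held 5 hrs at 37 C before compounds were added. After 18 hrs at 37 C, CCF4 dye was loaded for 2 hrs at RT and fluorescence measured.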

[2] = target: Glucocorticoid receptor (Homo sapiens) (UniProt P04150); assay: qHTS assay for small molecule agonists of glucocorticoid receptor signaling (AID 588532; active = well fitted curve in the direction sought with a large enough effect in the signal ratio, with a control signal flat; the % refers to the signal ratio;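 note: 100% = dexamethasone at 0.1 µM and 0% = DMSO only wells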); settings: HeLa MMTV-bla, beta-lactamase ratio, agonist, 18 h; activation: stronger effect = higher value, percent of dexamethasone control, DMSO zero
Outline: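 Cells were plated and rested 3-5 h at 37 C, compounds were added in titration and incubated 18 h, then CCF4 substrate was loaded for 2 h at RT before reading blue/green fluorescence. EC50 came from Hill-equation fitting.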

[3] = target: Glucocorticoid receptor (Homo sapiens) (UniProt P04150); assay: qHTS assay for small molecule antagonists of glucocorticoid receptor signaling (AID 588533; active = well fitted inhibition curve with a large enough effect in the signal ratio, with a control signal flat, not every such curve was filed as active; the % refers to the signal ratio; note: % is set by controls: 0 for no effect and ±100 for the full control effect)
Outline: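 Antagonist-mode qHTS: compound titrations added to GRE-bla HeLa cells, then dexamethasone 2 nM final; 18 h, 37 C. CCF4 FRET fluorescence normalized to dexamethasone and DMSO; IC50 from Hill fit.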

[4] = qHTS assay for small molecule antagonists of peroxisome proliferator-activated receptor delta signaling (AID 588535; active = well fitted inhibition curve with a large enough effect in the signal ratio, with a control signal flat, not every such curve was filed as active; the % refers to the signal ratio;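 for max response: cells co-treated with a PPAR-delta agonist as stimulator during compound exposure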); settings: HEK293T PPARd-UAS-bla, beta-lactamase FRET ratio, 18 h; 460 nm channel
Outline: (§1)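 Cells were seeded at 4000 per well in assay medium containing 2% charcoal/dextran FBS and held 5 hrs at 37 C. Compounds were then added for 18 hrs. CCF4 substrate was applied for 2 hrs at room temperature before fluorescence reading.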

[5] = target: Peroxisome proliferator-activated receptor delta (Homo sapiens) (UniProt Q03181); assay: as above
Outline: as §1

[6] = target: Peroxisome proliferator-activated receptor gamma (Homo sapiens) (UniProt P37231); assay: qHTS assay for small molecule antagonists of peroxisome proliferator-activated receptor gamma signaling (AID 588537; active = well fitted inhibition curve with a large enough effect in the signal ratio, with a control signal flat, not every such curve was filed as active; the % refers to the signal ratio;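 note: reporter cells co-stimulated with 50 nM rosiglitazone agonist during compound treatment; % of control where 0% means no effect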)
Outline: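 Step one: plate 3000 HEK293 UAS-bla cells per well in medium with 1% stripped serum and hold 6-6.5 h at 37 C. Step two: add compound and 50 nM agonist for 16 h. Step three: CCF4 loading, fluorescence read.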

[7] = target: Vitamin D3 receptor (Homo sapiens) (UniProt P11473); assay: qHTS assay for small molecule antagonists of vitamin D receptor signaling (AID 588541);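 note: receptor activated by calcitriol during compound treatment; series mostly up to about 77 µM; % is set by controls: 0 for no effect and ±100 for the full control effect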
Outline: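 VDR-UAS-bla HEK293T cells in 2% charcoal-stripped FBS were stimulated with 1-alpha,25-dihydroxyvitamin D3 (3 nM final) plus compound for 16 h at 37 C. The beta-lactamase CCF4 readout was normalized to 50 nM agonist and DMSO, and Hill fits gave IC50.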

[8] = target: Vitamin D3 receptor (Homo sapiens) (UniProt P11473); assay: qHTS assay for small molecule agonists of vitamin D receptor signaling (AID 588543);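 note: 0% = DMSO basal and 100% = reference agonist control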
Outline: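 β-lactamase reporter, VDR-UAS-bla HEK293T, agonist mode. Cells plated 5 h at 37 °C, compound titration 16 h at 37 °C, CCF4 dye 2 h RT, ratio 460/530 nm. Hill fit → EC50, efficacy vs 50 nM 1α,25-(OH)2D3.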

[9] = target: Thyroid hormone receptor beta (Homo sapiens) (UniProt P10828); assay: qHTS assay for small molecule agonists of thyroid hormone receptor beta signaling (AID 588545)
Outline: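 Cells (2500/well) were seeded, incubated 4 hrs at 37 C, dosed with a compound series, incubated 18 hrs, loaded with CCF4 dye for 2 hrs at RT, then read for fluorescence. Data were scaled between DMSO (0%) and 10 nM T3 (100%).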

[10] = qHTS assay for small molecule antagonists of retinoid X receptor alpha signaling (AID 588546; active = well fitted inhibition curve with a large enough effect in the signal ratio, with a control signal flat, not every such curve was filed as active; the % refers to the signal ratio;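 note: cells stimulated with 9-cis-retinoic acid as agonist; % is set by controls: 0 for no effect and ±100 for the full control effect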); settings: HEK293T RXRa-UAS-bla, beta-lactamase ratio, antagonist mode; measured here: W530 green channel, cytotoxicity proxy
Outline: (§2)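 Beta-lactamase reporter inhibition, read as CCF4 fluorescence ratio (ex 405, em 460/530 nm) after 2 h at RT. HEK293T UAS-bla cells, 2500/well, were stimulated with 9-cis-RA at 500 or 100 nM final alongside test compound for 18 h at 37 C.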

[11] = target: Retinoic acid receptor RXR-alpha (Homo sapiens) (UniProt P19793); assay: as above; settings: HEK293T RXRa-UAS-bla, beta-lactamase ratio, antagonist mode
Outline: as §2

[12] = target: Thyroid hormone receptor beta (Homo sapiens) (UniProt P10828); assay: qHTS assay for small molecule antagonists of thyroid hormone receptor beta signaling (AID 588547; active = well fitted inhibition curve with a large enough effect in the signal ratio, with a control signal flat, not every such curve was filed as active; the % refers to the signal ratio;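 note: cells stimulated with 0.4 nM T3 agonist during compound exposure; series mostly up to about 77 µM; % is set by controls: 0 for no effect and ±100 for the full control effect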); settings: TR-UAS-bla HEK293, beta-lactamase ratio, antagonist mode, 18 h
Outline: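 TR-UAS-bla GripTite HEK293 cells in 2% charcoal/dextran FBS medium; compounds 0.59 nM to 92 uM with T3 at 0.4nM final, 18 h at 37 C. Beta-lactamase read by CCF4 fluorescence (460/530 nm); Hill fits gave IC50 and efficacy.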

[13] = qHTS assay for small molecule agonists of the antioxidant response element (ARE) signaling pathway (AID 651741; active = well fitted activation curve with a large enough effect in the signal ratio; the % refers to the signal ratio; note: potency is the fitted concentration of half-maximal effect; for activation: % of control where 0% means no effect)
Outline: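 HepG2 ARE-bla cells plated at 2,000 cells/well and incubated 5 h at 37 C/5% CO2 received 23 nL compound in DMSO. After 16 h at 37 C, LiveBLAzer B/G FRET substrate was applied for 2 h at room temperature and fluorescence read.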

[14] = qHTS assay for small molecule activators of the p53 signaling pathway (AID 651743; active = well fitted activation curve with a large enough effect in the signal ratio, not every such curve was filed as active; the % refers to the signal ratio; note: series mostly up to about 92 µM; % of control where 0% means no effect); settings: HCT-116 p53RE-bla, beta-lactamase FRET ratio, 16 h; activation: stronger effect = higher value
Outline: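 HCT-116 p53RE-bla, 4,000 cells/well; 5 h settle; cpd/DMSO 16 h, 37 C; LiveBLAzer B/G 2 h RT; fluorescence intensity.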

[15] = qHTS assay for small molecule activators of the nuclear factor-kappa B (NF-kB) signaling pathway (AID 651749; active = well fitted activation curve with a large enough effect in the signal ratio; the % refers to the signal ratio; note: series mostly up to about 77 µM; % of control where 0% means no effect); settings: NF-kB-bla ME-180 cells, beta-lactamase FRET ratio, 16 h; activation: stronger effect = higher value
Outline: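 Incubation lasted 16 hr at 37C in 5% CO2 after 23 nL compound addition to ME-180 NF-kB-bla cells. Activation appears as beta-lactamase-mediated FRET loss.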

[16] = qHTS assay for environmental chemicals that activate the Aryl hydrocarbon Receptor (AhR) signaling pathway (AID 651777; active = well fitted curve in the direction sought with a large enough effect; an effect the other way counts as inactive or inconclusive; note: % of control where 0% means no effect; nearly all actives have a fitted effect of over 15% in size); settings: 1A2-DRE human hepatoma cells, luciferase, 24 h; activation: stronger effect = higher value
Outline: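 1A2-DRE human hepatoma reporter line; 1,200 cells/well; cmpd or DMSO 24 h, 37 C/5% CO2; One-Glo 30 min RT; luciferase lum.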

[17] = target: Peroxisome proliferator-activated receptor alpha (Homo sapiens) (UniProt Q07869); assay: qHTS assay for small molecule agonists of the peroxisome proliferator-activated receptor alpha (PPARalpha) signaling pathway (AID 651778; active = well fitted curve in the direction sought with a large enough effect; an effect the other way counts as inactive or inconclusive; note: % of control where 0% means no effect); settings: PathHunter PPARalpha complementation, chemiluminescence, 6 h; max response: stronger effect = higher value
Outline: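 Enzyme-fragment complementation assay in which ligand-bound PPARalpha translocates and forms an active enzyme that generates chemiluminescence. Cells were plated overnight, exposed to compound for 6 hr at 37 C, and then given detection reagent for 60 min at room temperature.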

[18] = qHTS assay for small molecule agonists of the antioxidant response element (ARE) signaling pathway measured by Nrf2-dependant transcriptional activity - cell viability counter screen (AID 720653; active = well fitted curve in the direction sought with a large enough effect in the repeat runs; an effect the other way counts as inactive or inconclusive; note: % is set by controls: 0 for no effect and ±100 for the full control effect); settings: ARE-bla HepG2 viability, CellTiter-Glo ATP luminescence, 16 h; max response: stronger effect = lower value
Outline: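 ARE-bla HepG2 cells treated with compounds for 16 h at 37C; this counter screen measures viability as intracellular ATP by CellTiter-Glo luminescence after 30 min at room temperature.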

[19] = qHTS assay for cell viability of HEK293 cells (AID 743288; active = well fitted curve in the direction sought with a large enough effect; an effect the other way counts as inactive or inconclusive; note: % is set by controls: 0 for no effect and ±100 for the full control effect; nearly all actives have a fitted effect of over 50% in size); settings: ATP luminescence (CellTiter-Glo), 18 h; max response: stronger effect = lower value
Outline: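 Environmental chemicals tested in qHTS format against parental HEK293 cells; 18 h treatment, 37 C; read-out ATP luminescence (CellTiter-Glo), 30 min RT development.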

[20] = qHTS assay for cell viability of the p53RE-bla HCT-116 cell line (AID 743292; active = well fitted curve in the direction sought with a large enough effect; an effect the other way counts as inactive or inconclusive; note: % is set by controls: 0 for no effect and ±100 for the full control effect; nearly all actives have a fitted effect of over 55% in size)
Outline: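 HCT-116 p53RE-bla cells seeded 4,000/well; 5 h at 37 C; compound (DMSO) added; 16 h at 37 C; CellTiter-Glo added, 30 min RT; luminescence read.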

[21] = target: Nuclear receptor subfamily 1 group I member 2 (Rattus norvegicus) (UniProt Q9R1A7); assay: qHTS assay for small molecule activators of the rat pregnane X receptor (rPXR) signaling pathway (AID 651751; call rule not given here; note: 0% is about no effect); settings: rPXR reporter cells, luciferase (One-Glo), 24 h
[22] = target: Peroxisome proliferator-activated receptor gamma (Homo sapiens) (UniProt P37231); assay: qHTS assay for small molecule agonists of peroxisome proliferator-activated receptor gamma signaling (AID 588536; active = well fitted curve in the direction sought with a large enough effect in the signal ratio, with a control signal flat, not every such curve was filed as active; the % refers to the signal ratio;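 note: 0% = DMSO basal wells and 100% = rosiglitazone at 2 µM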)
Outline: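 Test agents, titrated, stimulated HEK293 UAS-bla cells overnight (16 h, 37 C). Substrate CCF4 was then added for two hours at room temperature before fluorescence reading.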

[23] = qHTS assay for small molecule agonists of retinoid X receptor alpha signaling (AID 588544); settings: HEK293T RXRa-UAS-bla, beta-lactamase reporter, 18 h; 530 nm emission;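 for activation: 0% = DMSO basal wells and 100% = reference agonist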
[24] = target: Retinoic acid receptor RXR-alpha (Homo sapiens) (UniProt P19793); assay: as above
[25] = qHTS assay for small molecule activators of the human pregnane X receptor (PXR) signaling pathway (AID 720659; call rule not given here; note: 0% is about no effect)
[26] = qHTS assay for small molecule agonists of the antioxidant response element (ARE) signaling pathway measured by Nrf2-dependant transcriptional activity (AID 720636; active = well fitted curve in the direction sought with a large enough effect in the repeat runs; an effect the other way counts as inactive or inconclusive;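 note: HepG2 cells with an ARE-driven luciferase reporter; % of control where 0% means no effect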)
Outline: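 Cells: ARE-luc HepG2 with Nrf2-responsive luciferase. Medium contained 1% dialyzed FBS. Compound exposure lasted 16 hr at 37 C and 5% CO2, followed by ONE-Glo luciferase detection.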

Chain of Peroxisome proliferator-activated receptor delta (Homo sapiens) (Q03181 whole entry, looked up): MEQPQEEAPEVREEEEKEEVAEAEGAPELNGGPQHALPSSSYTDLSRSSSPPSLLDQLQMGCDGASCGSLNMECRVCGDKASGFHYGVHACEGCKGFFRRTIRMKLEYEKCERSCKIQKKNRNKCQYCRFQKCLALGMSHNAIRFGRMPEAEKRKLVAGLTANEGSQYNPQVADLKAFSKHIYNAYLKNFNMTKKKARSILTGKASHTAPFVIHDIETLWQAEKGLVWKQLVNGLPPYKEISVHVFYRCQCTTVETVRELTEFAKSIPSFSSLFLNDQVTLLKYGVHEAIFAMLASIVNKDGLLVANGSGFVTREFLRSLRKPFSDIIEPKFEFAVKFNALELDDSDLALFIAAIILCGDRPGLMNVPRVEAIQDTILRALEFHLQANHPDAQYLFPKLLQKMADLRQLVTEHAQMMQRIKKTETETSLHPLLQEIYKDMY
Chain of Peroxisome proliferator-activated receptor gamma (Homo sapiens) (P37231 whole entry, looked up): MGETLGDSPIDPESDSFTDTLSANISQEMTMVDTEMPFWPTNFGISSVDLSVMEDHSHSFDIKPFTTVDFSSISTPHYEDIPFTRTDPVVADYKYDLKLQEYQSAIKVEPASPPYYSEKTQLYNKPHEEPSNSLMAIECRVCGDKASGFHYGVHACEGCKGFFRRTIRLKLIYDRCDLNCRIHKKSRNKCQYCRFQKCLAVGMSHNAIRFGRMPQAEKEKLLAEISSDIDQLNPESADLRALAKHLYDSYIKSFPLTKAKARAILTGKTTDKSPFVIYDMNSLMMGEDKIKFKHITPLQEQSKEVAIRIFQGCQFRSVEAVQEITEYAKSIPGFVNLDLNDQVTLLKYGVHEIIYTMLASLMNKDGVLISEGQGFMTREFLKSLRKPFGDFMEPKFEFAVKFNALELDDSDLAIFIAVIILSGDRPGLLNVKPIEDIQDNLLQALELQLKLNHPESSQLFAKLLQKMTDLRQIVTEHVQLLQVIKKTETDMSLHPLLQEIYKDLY
Chain of Vitamin D3 receptor (Homo sapiens) (P11473 whole entry, looked up): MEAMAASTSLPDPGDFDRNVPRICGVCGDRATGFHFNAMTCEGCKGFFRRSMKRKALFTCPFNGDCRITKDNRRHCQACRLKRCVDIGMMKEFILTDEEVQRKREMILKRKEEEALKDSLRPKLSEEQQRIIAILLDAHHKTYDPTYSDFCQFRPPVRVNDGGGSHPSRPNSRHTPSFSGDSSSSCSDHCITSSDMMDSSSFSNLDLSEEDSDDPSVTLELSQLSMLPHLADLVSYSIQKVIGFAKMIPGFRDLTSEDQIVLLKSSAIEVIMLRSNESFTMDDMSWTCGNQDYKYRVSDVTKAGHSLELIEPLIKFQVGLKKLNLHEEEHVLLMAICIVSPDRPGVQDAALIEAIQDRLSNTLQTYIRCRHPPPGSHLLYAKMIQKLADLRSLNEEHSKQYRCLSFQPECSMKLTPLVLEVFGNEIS
Chain of Thyroid hormone receptor beta (Homo sapiens) (P10828 whole entry, looked up): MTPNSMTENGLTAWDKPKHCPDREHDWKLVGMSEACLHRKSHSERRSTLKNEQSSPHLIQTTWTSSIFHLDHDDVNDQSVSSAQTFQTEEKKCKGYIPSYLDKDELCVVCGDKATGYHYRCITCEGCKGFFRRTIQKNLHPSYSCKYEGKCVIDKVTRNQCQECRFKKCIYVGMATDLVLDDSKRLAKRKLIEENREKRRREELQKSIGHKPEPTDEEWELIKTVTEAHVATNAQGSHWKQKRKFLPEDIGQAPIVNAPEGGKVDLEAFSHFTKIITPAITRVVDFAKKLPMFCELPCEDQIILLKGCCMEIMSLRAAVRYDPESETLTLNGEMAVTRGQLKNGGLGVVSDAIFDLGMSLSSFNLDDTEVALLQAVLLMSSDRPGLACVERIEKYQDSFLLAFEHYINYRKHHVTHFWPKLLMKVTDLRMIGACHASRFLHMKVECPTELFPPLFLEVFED
Chain of Retinoic acid receptor RXR-alpha (Homo sapiens) (P19793 whole entry, looked up): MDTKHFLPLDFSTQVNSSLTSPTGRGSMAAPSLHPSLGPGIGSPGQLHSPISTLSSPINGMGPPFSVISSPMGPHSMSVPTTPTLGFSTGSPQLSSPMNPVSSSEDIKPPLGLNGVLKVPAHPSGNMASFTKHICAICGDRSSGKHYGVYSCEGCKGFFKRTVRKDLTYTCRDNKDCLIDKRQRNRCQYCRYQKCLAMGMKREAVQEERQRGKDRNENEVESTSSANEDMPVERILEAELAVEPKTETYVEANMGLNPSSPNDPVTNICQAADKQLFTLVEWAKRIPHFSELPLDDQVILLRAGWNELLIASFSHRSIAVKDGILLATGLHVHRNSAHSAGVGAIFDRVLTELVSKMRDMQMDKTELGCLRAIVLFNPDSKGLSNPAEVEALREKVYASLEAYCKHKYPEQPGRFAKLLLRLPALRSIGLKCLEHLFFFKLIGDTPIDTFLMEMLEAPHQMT
Chain of Nuclear receptor subfamily 1 group I member 2 (Rattus norvegicus) (Q9R1A7 whole entry, looked up): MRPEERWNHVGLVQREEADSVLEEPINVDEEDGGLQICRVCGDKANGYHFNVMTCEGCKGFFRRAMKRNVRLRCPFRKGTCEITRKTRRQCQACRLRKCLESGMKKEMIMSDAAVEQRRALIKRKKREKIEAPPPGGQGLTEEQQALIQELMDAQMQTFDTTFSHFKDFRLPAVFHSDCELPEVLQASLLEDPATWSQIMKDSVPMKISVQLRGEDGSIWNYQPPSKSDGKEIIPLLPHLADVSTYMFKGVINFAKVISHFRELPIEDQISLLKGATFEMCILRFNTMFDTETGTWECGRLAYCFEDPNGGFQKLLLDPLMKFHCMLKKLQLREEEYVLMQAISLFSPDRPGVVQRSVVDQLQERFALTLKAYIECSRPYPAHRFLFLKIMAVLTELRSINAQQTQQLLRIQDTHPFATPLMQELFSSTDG
Chain of Glucocorticoid receptor (Homo sapiens) (P04150 whole entry, looked up): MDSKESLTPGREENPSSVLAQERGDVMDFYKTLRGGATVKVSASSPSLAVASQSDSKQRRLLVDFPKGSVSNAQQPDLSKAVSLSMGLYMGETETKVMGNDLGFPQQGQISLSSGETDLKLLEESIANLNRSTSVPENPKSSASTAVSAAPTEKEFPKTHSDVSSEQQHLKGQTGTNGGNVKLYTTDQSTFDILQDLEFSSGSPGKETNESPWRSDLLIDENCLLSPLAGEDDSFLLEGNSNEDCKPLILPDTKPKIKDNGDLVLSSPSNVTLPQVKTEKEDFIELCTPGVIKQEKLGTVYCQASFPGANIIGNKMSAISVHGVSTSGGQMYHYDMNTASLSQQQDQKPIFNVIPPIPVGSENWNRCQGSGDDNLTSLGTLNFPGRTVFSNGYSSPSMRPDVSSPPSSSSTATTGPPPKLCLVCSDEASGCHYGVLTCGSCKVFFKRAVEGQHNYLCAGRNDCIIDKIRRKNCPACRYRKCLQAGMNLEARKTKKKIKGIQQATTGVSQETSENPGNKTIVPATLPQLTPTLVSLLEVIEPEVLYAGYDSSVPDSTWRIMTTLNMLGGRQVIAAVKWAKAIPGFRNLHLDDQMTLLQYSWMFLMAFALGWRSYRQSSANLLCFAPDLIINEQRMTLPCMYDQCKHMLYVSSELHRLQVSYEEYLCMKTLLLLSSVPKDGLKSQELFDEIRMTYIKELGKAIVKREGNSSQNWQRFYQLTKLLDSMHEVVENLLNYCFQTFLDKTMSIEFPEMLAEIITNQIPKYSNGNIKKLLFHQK
Chain of Peroxisome proliferator-activated receptor alpha (Homo sapiens) (Q07869 whole entry, looked up, the tested form may be a part): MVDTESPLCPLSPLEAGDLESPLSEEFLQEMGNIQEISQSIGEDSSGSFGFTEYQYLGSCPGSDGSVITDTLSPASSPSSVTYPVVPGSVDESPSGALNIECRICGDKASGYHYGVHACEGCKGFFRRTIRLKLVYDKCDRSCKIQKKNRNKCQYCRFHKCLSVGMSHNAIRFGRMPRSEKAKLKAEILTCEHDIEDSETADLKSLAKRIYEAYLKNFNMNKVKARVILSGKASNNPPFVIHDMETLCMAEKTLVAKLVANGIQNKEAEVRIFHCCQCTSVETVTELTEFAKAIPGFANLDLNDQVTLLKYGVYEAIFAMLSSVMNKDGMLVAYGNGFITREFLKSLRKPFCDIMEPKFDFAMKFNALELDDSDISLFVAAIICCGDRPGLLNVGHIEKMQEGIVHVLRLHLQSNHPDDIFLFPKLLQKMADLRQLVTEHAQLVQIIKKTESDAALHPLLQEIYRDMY

Nc1ccc(Cl)cc1[N+](=O)[O-]
inactive: outcome [1]

O=[N+]([O-])c1ccc(Oc2ccc(Cl)cc2Cl)cc1
-7.09%: max response [10]
inactive: activation [2] -3.5% | Potency [3] | outcome [1] | Potency [5] | Potency [6] | Potency [7] | outcome [8] | Potency [9] | max response [11] 5.62% | activity change % (negative = inhibition) [12] -8.47% | activation [14] -0.909% | activation [15] -1.65% | activation [16] 0.167% | max response [17] 5% | max response [18] -3.33% | max response [19] -5.28% | Potency [20] | max response [21] 6.97%
-2.51%: max response [4]
active: Potency [13] 48.6 µM

Cc1cc(C)nc(Nc2ccccc2)n1
inactive: activation [2] -19% | Potency [3] | outcome [1] | Potency [22] | Potency [6] | Potency [24] | Potency [9] | max response [11] -45.9% | activity change % (negative = inhibition) [12] -4.91% | activation [14] -0.291% | activation [15] -2.63% | activation [16] 7.09% | max response [17] 5.23% | max response [18] -4.46% | max response [19] -15.1% | Potency [20] | max response [21] 11.4% | outcome [25]
-7.16%: max response [10]
-19.7%: max response [4]
1.3%: max response [23]

CNC(=O)O/N=C(\C)SC
-3.33%: max response [10]
24.5%: max response [4]
inactive: activation [2] -2.31% | Potency [3] | outcome [1] | Potency [6] | Potency [7] | outcome [8] | Potency [24] | Potency [9] | max response [11] 8.15% | Potency [13] | activation [14] -0.165% | activation [15] -0.423% | activation [16] -1.88% | Potency [26] | max response [18] -4.43% | max response [19] -6.55% | Potency [20] | max response [21] -0.197%
-25.7%: max response [23]

CCCCCCCC[Si](OCC)(OCC)OCC
inactive: outcome [1]

CC1(C)C(C=C(Cl)Cl)[C@H]1C(=O)OCc1cccc(Oc2ccccc2)c1 (stereo partly drawn)
inactive: activation [2] 0.728% | outcome [8] | Potency [24] | activation [16] 0.692%
-6.06%: max response [23]

CCNc1nc(Cl)nc(NC(C)(C)C#N)n1
inactive: activation [2] -6.13% | Potency [3] | outcome [1] | Potency [5] | Potency [6] | Potency [24] | Potency [9] | max response [11] -7.14% | activity change % (negative = inhibition) [12] -10.7% | activation [14] -4.15% | activation [16] 1.84% | max response [18] -18.8% | max response [19] 4.63% | Potency [20] | max response [21] -0.0883%
32.2%: max response [4]
-4.23%: max response [23]
0.495%: max response [10]
